# Experimental data as given in PubChem BioAssay AID1159580 (chemical genetic matrix, 2015).
# Screen size: about 5,500 compounds; about 2,000 (36%) were called active. Not shown: some 18% with an inconclusive outcome. This is one part of the list. Unmarked numbers belong to inactive results. Rule as the data show it: active = normalized growth mostly below about 0.91 (no sharp cut-off); inconclusive = no clear call, values can overlap the other calls; inactive = mostly above about 0.92.
# Experiment: chemical genetic growth profiling, strain panel (AID 1159580);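 also: tested at 20 µM; growth read once vehicle control cultures reached saturation at 30 °C; 1 = growth at the plate median or of vehicle wells; lower values mean less growth of the strain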
# Conditions: growth OD
structure (smiles),measurement,setting,value
CC(=O)OC1CCC2C3CCc4cc(O)ccc4C3CCC12C (stereo unspecified),normalized growth,"S. cerevisiae deletion strains, locus YJR075W, strain HOC1, active compounds read low",0.919
same,normalized growth,"S. cerevisiae deletion strains, locus YKL009W, strain mrt4, active compounds read low",0.923
same,normalized growth,"S. cerevisiae deletion strains, locus YKL068W, active compounds read low",1.01
same,normalized growth,"S. cerevisiae deletion strains, locus YKL085W, strain MDH1 (second series), active compounds read low",0.98
same,normalized growth,"S. cerevisiae deletion strains, locus YKL085W, strain MDH1, active compounds read low",0.98
same,normalized growth,"S. cerevisiae deletion strains, locus YKL160W, strain elf1, active compounds read low",0.904
same,normalized growth,"S. cerevisiae deletion strains, locus YKL190W, strain CNB1, active compounds read low",1.01
same,normalized growth,"S. cerevisiae deletion strains, locus YKR001C, strain vps1, active compounds read low",0.977
same,normalized growth,"S. cerevisiae deletion strains, locus YKR026C, strain gcn3, active compounds read low",0.998
same,normalized growth,"S. cerevisiae deletion strains, locus YKR091W, strain srl3, active compounds read low",1
same,normalized growth,"S. cerevisiae deletion strains, locus YLL001W, strain dnm1, active compounds read low",0.963
same,normalized growth,"S. cerevisiae deletion strains, locus YLL026W, active compounds read low",0.996
same,normalized growth,"S. cerevisiae deletion strains, locus YLL041C, strain sdh2, active compounds read low",1.02
same,normalized growth,"S. cerevisiae deletion strains, locus YLR027C, strain aat2, active compounds read low",0.976
same,normalized growth,"S. cerevisiae deletion strains, locus YLR039C, strain RIC1, active compounds read low",0.86
same,normalized growth,"S. cerevisiae deletion strains, locus YLR058C, strain SHM2, active compounds read low",0.971
same,normalized growth,"S. cerevisiae deletion strains, locus YLR102C, strain apc9, active compounds read low",1.02
same,normalized growth,"S. cerevisiae deletion strains, locus YLR113W, strain HOG1, active compounds read low",0.918
same,normalized growth,"S. cerevisiae deletion strains, locus YLR221C, strain rsa3, active compounds read low",0.949
same,normalized growth,"S. cerevisiae deletion strains, locus YLR258W, strain gsy2, active compounds read low",0.978
same,normalized growth,"S. cerevisiae deletion strains, locus YLR262C, strain YPT6 (second series), active compounds read low",0.856 (active)
same,normalized growth,"S. cerevisiae deletion strains, locus YLR262C, strain YPT6, active compounds read low",0.832
same,normalized growth,"S. cerevisiae deletion strains, locus YLR268W, strain sec22, active compounds read low",0.97
same,normalized growth,"S. cerevisiae deletion strains, locus YLR320W, strain mms22, active compounds read low",0.922
same,normalized growth,"S. cerevisiae deletion strains, locus YLR330W, strain CHS5, active compounds read low",1.02
same,normalized growth,"S. cerevisiae deletion strains, locus YLR342W, strain FKS1 (second series), active compounds read low",0.891
same,normalized growth,"S. cerevisiae deletion strains, locus YLR342W, strain FKS1, active compounds read low",0.886 (active)
same,normalized growth,"S. cerevisiae deletion strains, locus YLR357W, strain rsc2, active compounds read low",0.848 (active)
same,normalized growth,"S. cerevisiae deletion strains, locus YLR370C, strain arc18, active compounds read low",0.98
same,normalized growth,"S. cerevisiae deletion strains, locus YLR371W, strain rom2, active compounds read low",1.01
same,normalized growth,"S. cerevisiae deletion strains, locus YLR384C, strain iki3, active compounds read low",0.964
same,normalized growth,"S. cerevisiae deletion strains, locus YLR418C, strain cdc73, active compounds read low",0.941
same,normalized growth,"S. cerevisiae deletion strains, locus YML016C, strain PPZ1, active compounds read low",1
same,normalized growth,"S. cerevisiae deletion strains, locus YML032C, strain rad52, active compounds read low",0.954
same,normalized growth,"S. cerevisiae deletion strains, locus YML120C, strain ndi1, active compounds read low",0.98
same,normalized growth,"S. cerevisiae deletion strains, locus YML124C, strain tub3, active compounds read low",1.01
same,normalized growth,"S. cerevisiae deletion strains, locus YMR058W, strain fet3, active compounds read low",0.983
same,normalized growth,"S. cerevisiae deletion strains, locus YMR078C, strain ctf18, active compounds read low",1.02
same,normalized growth,"S. cerevisiae deletion strains, locus YMR125W, strain sto1, active compounds read low",0.927
same,normalized growth,"S. cerevisiae deletion strains, locus YMR129W, active compounds read low",1.01
same,normalized growth,"S. cerevisiae deletion strains, locus YMR205C, strain PFK2, active compounds read low",0.954
same,normalized growth,"S. cerevisiae deletion strains, locus YMR223W, strain ubp8, active compounds read low",0.969
same,normalized growth,"S. cerevisiae deletion strains, locus YMR231W, strain pep5, active compounds read low",1.01
same,normalized growth,"S. cerevisiae deletion strains, locus YMR263W, strain SAP30, active compounds read low",0.919
same,normalized growth,"S. cerevisiae deletion strains, locus YMR307W, strain GAS1, active compounds read low",0.54 (active)
same,normalized growth,"S. cerevisiae deletion strains, locus YNL067W, strain RPL9B, active compounds read low",0.945
same,normalized growth,"S. cerevisiae deletion strains, locus YNL071W, strain lat1, active compounds read low",0.994
same,normalized growth,"S. cerevisiae deletion strains, locus YNL153C, strain GIM3, active compounds read low",0.891
same,normalized growth,"S. cerevisiae deletion strains, locus YNL183C, strain NPR1, active compounds read low",0.885
same,normalized growth,"S. cerevisiae deletion strains, locus YNL209W, strain ssb2, active compounds read low",0.982
same,normalized growth,"S. cerevisiae deletion strains, locus YNL233W, strain BNI4, active compounds read low",0.806 (active)
same,normalized growth,"S. cerevisiae deletion strains, locus YNL248C, strain rpa49, active compounds read low",0.975
same,normalized growth,"S. cerevisiae deletion strains, locus YNL250W, strain rad50, active compounds read low",1.01
same,normalized growth,"S. cerevisiae deletion strains, locus YNL271C, strain bni1, active compounds read low",1.02
same,normalized growth,"S. cerevisiae deletion strains, locus YNL298W, strain CLA4, active compounds read low",0.973
same,normalized growth,"S. cerevisiae deletion strains, locus YNL307C, strain MCK1, active compounds read low",1
same,normalized growth,"S. cerevisiae deletion strains, locus YNL322C, strain KRE1 (second series), active compounds read low",0.973
same,normalized growth,"S. cerevisiae deletion strains, locus YNL322C, strain KRE1, active compounds read low",0.963
same,normalized growth,"S. cerevisiae deletion strains, locus YNR049C, strain mso1, active compounds read low",1.01
same,normalized growth,"S. cerevisiae deletion strains, locus YNR052C, strain pop2, active compounds read low",1.01
same,normalized growth,"S. cerevisiae deletion strains, locus YOL006C, strain TOP1, active compounds read low",0.942
same,normalized growth,"S. cerevisiae deletion strains, locus YOL012C, strain htz1",1.3
same,normalized growth,"S. cerevisiae deletion strains, locus YOL147C, strain pex11, active compounds read low",1.02
same,normalized growth,"S. cerevisiae deletion strains, locus YOR001W, strain rrp6, active compounds read low",0.966
same,normalized growth,"S. cerevisiae deletion strains, locus YOR061W, strain CKA2, active compounds read low",1
same,normalized growth,"S. cerevisiae deletion strains, locus YOR069W, strain VPS5, active compounds read low",1.01
same,normalized growth,"S. cerevisiae deletion strains, locus YOR070C, strain gyp1, active compounds read low",0.989
same,normalized growth,"S. cerevisiae deletion strains, locus YOR080W, strain dia2, active compounds read low",0.998
same,normalized growth,"S. cerevisiae deletion strains, locus YOR083W, strain WHI5, active compounds read low",0.904
same,normalized growth,"S. cerevisiae deletion strains, locus YOR106W, strain vam3, active compounds read low",0.94
same,normalized growth,"S. cerevisiae deletion strains, locus YOR136W, strain idh2, active compounds read low",0.994
same,normalized growth,"S. cerevisiae deletion strains, locus YOR144C, strain elg1, active compounds read low",1
same,normalized growth,"S. cerevisiae deletion strains, locus YOR184W, strain ser1, active compounds read low",0.945
same,normalized growth,"S. cerevisiae deletion strains, locus YOR231W, strain MKK1, active compounds read low",0.96
same,normalized growth,"S. cerevisiae deletion strains, locus YOR265W, strain rbl2, active compounds read low",0.998
same,normalized growth,"S. cerevisiae deletion strains, locus YOR270C, strain vph1, active compounds read low",0.924
same,normalized growth,"S. cerevisiae deletion strains, locus YOR290C, strain snf2, active compounds read low",0.971
same,normalized growth,"S. cerevisiae deletion strains, locus YOR316C, strain cot1, active compounds read low",1.02
same,normalized growth,"S. cerevisiae deletion strains, locus YPL051W, strain arl3, active compounds read low",0.959
same,normalized growth,"S. cerevisiae deletion strains, locus YPL055C, strain LGE1, active compounds read low",0.842
same,normalized growth,"S. cerevisiae deletion strains, locus YPL078C, strain atp4, active compounds read low",0.91
same,normalized growth,"S. cerevisiae deletion strains, locus YPL106C, strain sse1, active compounds read low",0.848 (active)
same,normalized growth,"S. cerevisiae deletion strains, locus YPL240C, strain hsp82, active compounds read low",1.01
same,normalized growth,"S. cerevisiae deletion strains, locus YPL241C, strain CIN2, active compounds read low",1.02
same,normalized growth,"S. cerevisiae deletion strains, locus YPL256C, strain CLN2, active compounds read low",0.931
same,normalized growth,"S. cerevisiae deletion strains, locus YPR119W, strain clb2, active compounds read low",1
same,normalized growth,"S. cerevisiae deletion strains, locus YPR141C, strain kar3, active compounds read low",1.02
same,normalized growth,"S. cerevisiae deletion strains, locus YPR163C, strain tif3, active compounds read low",1.03
same,normalized growth,"S. cerevisiae deletion strains, locus YPR167C, strain met16, active compounds read low",1.01
same,normalized growth,"S. cerevisiae deletion strains, strain wtn01, active compounds read low",0.995
same,normalized growth,"S. cerevisiae strains, strain wild type, active compounds read low",0.967
